PubChem BioAssay AID1347414 (National Center for Advancing Translational Sciences (NCATS), 2020)
Results filed as inconclusive are left out. Values without a mark were called inactive. Active and inactive are the calls of the source. Calls follow the shape of the dose curve; as a rule, active = well fitted inhibition curve with a large enough effect; inconclusive = small, poorly fitted or top-dose-only effect; inactive = no such curve, though single readings can be large or run the other way.

test: qHTS to identify inhibitors of the type 1 interferon - major histocompatibility complex class I in skeletal muscle: Secondary screen by immunofluorescence; details: C25cl48 myoblasts, IFN-b induced HLA-ABC immunofluorescence, 24 h, Viability; series mostly up to 49.8 µM; activity change, negative = inhibition: at the top concentration; also: nearly all actives have a fitted effect of over 70% in size;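 as to activity change, negative = inhibition: digitonin at 100 µM served as the cytotoxic control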
Source text: Assay Submitter (PI): Travis B. Kinder Ph.D. & James Inglese Ph.D. Assay Development and Screening Technology Laboratory (ADST) National Center for Advancing Translational Sciences (NCATS), Rockville, MD National Institute of Health (NIH), Bethesda, Maryland Idiopathic inflammatory myopathies, collectively referred to as myositis, are a group of rare autoimmune diseases characterized by skeletal muscle inflammation, weakness, and usually accompanied by systemic pathologies of the skin, lungs, or vasculature. Current immunosuppressive therapies and glucocorticoids are often not curative and are accompanied by harsh side effects, especially in children with juvenile myositis. We initiated a drug repurposing and development program to identify more targeted, less toxic therapeutics to treat myositis. Although its cause is not known, muscle from a subset of patients have an abundance of the inflammatory type 1 interferon (IFN) and a down-stream product major histocompatibility complex class I (MHC class I), which are both thought to contribute to damage and weakness. We conducted quantitative high throughput screening (qHTS) on 6,576 compounds (4,679 unique) through a series of cell-based assays to identify those that inhibit the IFN-stimulated expression of MHC class I in muscle precursor cells (myoblasts). The compound identification and evaluation strategy utilized a primary screen with reporter-tagged MHC class I in genome-engineered myoblasts, ATP content counter screen for viability, HLA-ABC immunofluorescence secondary screen, and HLA-B RT-qPCR tertiary screen. To verify activity of compounds identified by qHTS in HLA-B HiBit reporter cells, compounds were assayed by high throughput HLA-ABC immunofluorescence. Briefly, 216 compounds identified from primary and counter screening as inhibitory with minimal cytotoxicity were dispensed into black/clear bottom […] using acoustic dispensing in an 11-point, 1:3 titration with a high final concentration of 50 uM. Normal immortalized human myoblasts C25cl48 were added to the plates with 4.0 ng/ml human IFN-beta for 24 hours, fixed, stained by immunofluorescence for HLA-ABC protein, nuclei, and cell body, and analyzed by laser scanning cytometry as described by Auld et al., 2006. References: Auld DS, Johnson RL, Zhang Y, Veith H, Jadhav A, Yasgar A, Simeonov A, Zheng W, Martinez ED, Westwick JK, Austin CP, Inglese J. 2006. Fluorescent protein-based cellular assays analyzed by laser-scanning microplate cytometry in 1536-well plate format. Methods Enzymol 414:566-89. doi:10.1016/S0076-6879(06)14029-X
PROTOCOL TABLE (as described by Inglese et al., 2007) SEQUENCE No. (e.g., 1, 2, 3, etc.); […] (e.g., Cells, Incubation, Reagent, etc.); VALUE; DESCRIPTION 0; Compounds; 25 nl; Follow-up compounds dispensed at 25 nl/well with Labcyte Echo 655 acoustic dispenser in triplicate Aurora ChemLib 1536K black/clear bottom, low base, TC 1536-well plates (00019324). Also dispensed 25 nl/well DMSO control, ruxolitinib IFN-b inhibitor control titration, and digitonin cytotoxic control 1a; Cells; 5 uL; Multidrop Combi (Thermo Scientific) to seed 125 cells/well into eight plates in 5 ul/well of iHSKM growth medium (GM) without dexamethasone into columns 1+2. Add metal lids with gas-exchange holes 1b; Cells; 5 uL; Multidrop Combi (Thermo Scientific) to seed 125 cells/well into eight plates in 5 ul/well of iHSKM GM without dexamethasone + 4 ng/ml IFN-b into columns 3 - 48. […]
% is scaled to controls: 0 for no effect and ±100 for the full control effect; potency is read from the fitted curve at half-maximal effect.

**Q.** With COC(=O)[C@@]12OC[C@]34[C@H]([C@@H](O)[C@@H]1O)[C@@]1(C)CC(=O)C(O)=C(C)[C@@H]1C[C@H]3OC(=O)[C@H](OC(=O)/C=C(\C)C(C)C)[C@@H]24 as the compound, how does the “activity change, negative = inhibition” value read?
**A.** 3.25%

**Q.** For C=C(C)[C@@H]1CCC(C)=C[C@H]1c1c(O)cc(CCCCC)cc1O, which Potency is on record?
**A.** 25.7 µM (active)

**Q.** For Cc1sc2c(c1C)C(c1ccc(Cl)cc1)=N[C@@H](CC(N)=O)c1nnc(C)n1-2, which “activity change, negative = inhibition” value is on record?
**A.** 5.41%

**Q.** For CN(C)c1cc2c(cc1Sc1nc3c(N)nccc3n1CCNCC(C)(C)C)OCO2, which “activity change, negative = inhibition” value is on record?
**A.** 3.61%

**Q.** For Cc1sc2c(c1C)C(c1ccc(Cl)cc1)=N[C@@H](CC(=O)Nc1ccc(O)cc1)c1nnc(C)n1-2, which “activity change, negative = inhibition” value is on record?
**A.** 23.5%

**Q.** With O=C1/C(=C\c2ccccc2)C[C@@]2(O)[C@H]3Cc4ccc(O)c5c4[C@@]2(CCN3CC2CC2)[C@H]1O5 as the compound, how does the Potency read?
**A.** 10.2 µM (active)

**Q.** Which Potency does the source give for CC1=C(O)C(=O)C=C2C1=CC=C1[C@@]2(C)CC[C@@]2(C)[C@@H]3C[C@](C)(C(=O)O)CC[C@]3(C)CC[C@]12C here?
**A.** 5.76 µM (active)

**Q.** Which “activity change, negative = inhibition” value does the source give for CC(C)[C@]12O[C@H]1[C@@H]1O[C@@]13[C@@]1(C)CCC4=C(COC4=O)[C@@H]1C[C@@H]1O[C@@]13C2=O here?
**A.** 3.97%

**Q.** Which “activity change, negative = inhibition” value does the source give for C/C1=C/C[C@@H](/C(C)=C/c2csc(C)n2)OC(=O)C[C@H](O)C(C)(C)C(=O)[C@H](C)[C@@H](O)[C@@H](C)CCC1 here?
**A.** -13.6%

**Q.** With CC1(C)CC[C@]2(NC(=O)C(C)(F)F)CC[C@]3(C)[C@H](C(=O)C=C4[C@@]5(C)C=C(C#N)C(=O)C(C)(C)[C@@H]5CC[C@]43C)[C@@H]2C1 as the compound, how does the Potency read?
**A.** 4.08 µM (active)

**Q.** For CC(C)(O)/C=C\C(=O)[C@](C)(O)[C@H]1[C@H](O)C[C@]2(C)[C@@H]3CC=C4[C@@H](C=C(O)C(=O)C4(C)C)[C@]3(C)C(=O)C[C@@]12C, which Potency is on record?
**A.** 16.2 µM (active)

**Q.** For C[C@@H]1O[C@@H](O[C@H]2C[C@@H](O)[C@]3(CO)[C@H]4[C@H](O)C[C@]5(C)[C@@H](C6=CC(=O)OC6)CC[C@]5(O)[C@@H]4CC[C@]3(O)C2)[C@H](O)[C@H](O)[C@H]1O, which “activity change, negative = inhibition” value is on record?
**A.** 1.82%

**Q.** Which “activity change, negative = inhibition” value does the source give for CC(C)[C@]12O[C@H]1[C@@H]1O[C@]13[C@]1(O[C@H]1C[C@H]1C4=C(CC[C@@]13C)C(=O)OC4)[C@@H]2O here?
**A.** 7.8%

**Q.** Which Potency does the source give for CC(=O)OC[C@H]1O[C@@H]([S-])[C@H](OC(C)=O)[C@@H](OC(C)=O)[C@@H]1OC(C)=O.CC[PH+](CC)CC.[Au] here?
**A.** 1.62 µM (active)

**Q.** With CC(C)(C)c1cc(C=C(C#N)C#N)cc(C(C)(C)C)c1O as the compound, how does the “activity change, negative = inhibition” value read?
**A.** 2.35%

**Q.** For O=[N+]([O-])/C=C/c1ccc2c(c1)OCO2, which Potency is on record?
**A.** 11.5 µM (active)

**Q.** With CCn1cnc2c(Nc3cccc(Cl)c3)nc(N[C@@H]3CCCC[C@@H]3N)nc21 as the compound, how does the Potency read?
**A.** 25.7 µM (active)

**Q.** Which Potency does the source give for O=c1[nH]c2ccc(Cl)cc2c(N[C@@H]2CN3CCC2CC3)c1-c1nc2ccccc2[nH]1 here?
**A.** 4.58 µM (active)

**Q.** With CC[C@@]1(O)C(=O)OCc2c1cc1n(c2=O)Cc2cc3ccccc3nc2-1 as the compound, how does the Potency read?
**A.** inactive

**Q.** Which Potency does the source give for COC(=O)[C@]12CCC(C)(C)C[C@H]1[C@H]1C(=O)C=C3[C@@]4(C)C=C(C#N)C(=O)C(C)(C)[C@@H]4CC[C@@]3(C)[C@]1(C)CC2 here?
**A.** 3.64 µM (active)

**Q.** Which “activity change, negative = inhibition” value does the source give for Cc1[nH]ncc1-c1cc2nc([C@@H]3CC4CCN3CC4)[nH]c(=O)c2s1 here?
**A.** 6.86%

**Q.** Which “activity change, negative = inhibition” value does the source give for COc1cccc2c1C(=O)c1c(O)c3c(c(O)c1C2=O)C[C@@](O)(C(=O)CO)CC3OC1CC(N2CCOC(OC)C2)C(O)C(C)O1 (stereo not given in full) here?
**A.** 1.3%

**Q.** With Cc1sc2c(c1C)C(c1ccc(Cl)cc1)=N[C@@H](CC(=O)OC(C)(C)C)c1nnc(C)n1-2 as the compound, how does the “activity change, negative = inhibition” value read?
**A.** 31.9%

**Q.** With C[C@@H]1O[C@@H](O[C@@H]2C=C3CC[C@@H]4[C@H](CC[C@]5(C)[C@@H](c6ccc(=O)oc6)CC[C@]45O)[C@@]3(C)CC2)[C@H](O)[C@H](O)[C@H]1O as the compound, how does the “activity change, negative = inhibition” value read?
**A.** 14.8%

**Q.** With C/C(=C\c1csc(C)n1)[C@@H]1C[C@@H]2O[C@]2(C)CCC[C@H](C)[C@H](O)[C@@H](C)C(=O)C(C)(C)[C@@H](O)CC(=O)O1 as the compound, how does the “activity change, negative = inhibition” value read?
**A.** -0.361%
